One test has as its system UISO. As to the kind of experiment: qHTS assay to identify novel small-molecules to repurpose for Merkel cell carcinoma treatment (AID 1296009). Further: nearly all actives have a fitted effect of over 60% in size. Further: potency means the concentration at half of the fitted maximal effect. The settings on record: MCC and control cell lines, CellTiter-Glo viability, 72 h; series mostly up to 46 µM. In short, it runs like this:
(§1)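 Cells were incubated with compound for 72 hr at 37 degree celsius before CellTiter-Glo addition. Luminescence was normalized with no-cell wells as full cytotoxicity and DMSO as baseline.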
For orientation: In qHTS, concentration-response curves come from the screen itself.

The next test has as its system WaGa. Described as above. Particulars: MCC and control cell lines, CellTiter-Glo viability, 72 h; series mostly up to 46 µM. The essentials:
as §1

For the next test, the system named is C33A. As to the kind of experiment: Primary qHTS to identify gynecologic anti-cancer compounds using libraries of approved drugs and bioactive compounds (AID 1345084). Further: nearly all actives have a fitted effect of over 55% in size. Further: potency means the concentration at half of the fitted maximal effect. The settings on record: Gynecologic cancer cell panel viability, ATPlite luminescence, 48 h; series mostly up to 57.5 µM. In short, it runs like this: (§2)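 Five-concentration response, 48 h; readout is ATP-driven luciferase luminescence.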

The next test relates to CAOV3. The description is as above. The settings on record: Gynecologic cancer cell panel viability, ATPlite luminescence, 48 h; series mostly up to 57.5 µM. In short, it runs like this:
as §2
(Cellular ATP, detected with luciferase, serves as a proxy for viable cell number.)

For a further test, the system named is CASKI. The test is described as above. The settings on record: Gynecologic cancer cell panel viability, ATPlite luminescence, 48 h; series mostly up to 57.5 µM. The essentials: as §2
For another test, the system named is Es-2. The description is as above. The settings on record: Gynecologic cancer cell panel viability, ATPlite luminescence, 48 h; series mostly up to 57.5 µM. In short, it runs like this: as §2
For the next test, the system named is HeLa. The test is described as above. Particulars: Gynecologic cancer cell panel viability, ATPlite luminescence, 48 h; series mostly up to 57.5 µM. In short, it runs like this:
as §2

For another test, the system named is JEG-3. The description is as above. The settings on record: Gynecologic cancer cell panel viability, ATPlite luminescence, 48 h; series mostly up to 57.5 µM. The essentials: as §2
The test system of the next test is OV90. The test is described as above. The settings on record: Gynecologic cancer cell panel viability, ATPlite luminescence, 48 h; series mostly up to 57.5 µM. The essentials: as §2
The subject of a further test is PA-1. The description is as above. Particulars: Gynecologic cancer cell panel viability, ATPlite luminescence, 48 h; series mostly up to 57.5 µM. In short, it runs like this: as §2
The next test has as its system SKOV3. The description is as above. Particulars: Gynecologic cancer cell panel viability, ATPlite luminescence, 48 h; series mostly up to 57.5 µM. The essentials: as §2
The subject of a further test is Tov-21-G. Described as above. The settings on record: Gynecologic cancer cell panel viability, ATPlite luminescence, 48 h; series mostly up to 57.5 µM. The essentials: as §2
A further test has as its system Tov112D. Described as above. The settings on record: Gynecologic cancer cell panel viability, ATPlite luminescence, 48 h; series mostly up to 57.5 µM. In short, it runs like this: as §2
The next test deals with astro. As to the kind of experiment: Drug repurposing screens with cells derived from glioblastoma tumor samples (AID 1345199). Further: on the % scale 0 is the no-effect control and ±100 the full control effect; nearly all actives have a fitted effect of over 40% in size. Particulars: viability, ATP luminescence, 48 h; series mostly up to 45.9 µM. The essentials: (§3)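 Four patient lines of CD133+ GBM neurospheres were screened at several concentrations; hits were retested in those lines plus three slower-growing GBM lines, using 48-hour treatment and ATP-based viability.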

Test [1] concerns the target Nuclear receptor subfamily 1 group I member 2 (Rattus norvegicus) (UniProt Q9R1A7). As to the kind of experiment: qHTS assay for small molecule activators of the rat pregnane X receptor (rPXR) signaling pathway (AID 651751; call rule not given here; further: 0% is about no effect). The settings on record: rPXR reporter cells, luciferase (One-Glo), 24 h.
In a further test the test system is Hek293T. Nature of the test: Primary qHTS to identify gynecologic anti-cancer compounds using libraries of approved drugs and bioactive compounds (AID 1345084). Further: nearly all actives have a fitted effect of over 55% in size. Further: potency means the concentration at half of the fitted maximal effect. The settings on record: Gynecologic cancer cell panel viability, ATPlite luminescence, 48 h, control line for the selectivity index; series mostly up to 57.5 µM. In short, it runs like this: as §2
Test [2] can be described thus: qHTS assay for small molecule activators of the human pregnane X receptor (PXR) signaling pathway (AID 720659; call rule not given here; further: 0% is about no effect).
Test [3] can be described thus: Drug repurposing screens with cells derived from glioblastoma tumor samples (AID 1345199). Further: on the % scale 0 is the no-effect control and ±100 the full control effect; nearly all actives have a fitted effect of over 40% in size. The settings on record: GBM patient neurospheres viability, ATP luminescence, 48 h. The essentials: as §3
Test [4] can be described thus: qHTS assay to identify inhibitors of the type 1 interferon - major histocompatibility complex class I in skeletal muscle: Counter screen cell viability and HiBit confirmation (AID 1347412). Further: on the % scale 0 is the no-effect control and ±100 the full control effect; nearly all actives have a fitted effect of over 60% in size. The settings on record: iHSKM muscle cells + IFN-b, HiBiT or CellTiter-Glo, 24 h; Potency: HiBiT; Viability, at 45.9 µM (top of the series). The essentials: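 CRISPR HLA-B*08:01-HiBit immortalized human myoblasts (C25cl48) stimulated with 4 ng/ml IFN-beta and compounds (12-point 1:3, top 46 uM final) for 24 h at 37 C. Duplicate plates read by HiBit lytic luminescence or CellTiter Glo ATP.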

Where [5] appears, read: at 46.1 µM (top of the series), tumour line C.
Where [6] appears, read: at 45.9 µM (top of the series), tumour line D.

SMILES strings stand for the structures. Several values for one entry are separate records, joined by “and”; a condition that tells them apart may be missing. Equal entries are not always repeated. Records with an inconclusive call do not appear. The source holds several records for some structures; these can differ, active in one and inactive in another. Activity calls are given as the source filed them. Unless noted, the call rests on the fitted dose curve; in most records, active means well fitted curve in the direction sought with a large enough effect; inconclusive means small, poorly fitted or top-dose-only effect, or another doubt; inactive means no such curve, though single readings can be large; an effect the other way counts as inactive or inconclusive.

Nuclear receptor subfamily 1 group I member 2 (Rattus norvegicus), sequence (Q9R1A7 whole entry, looked up): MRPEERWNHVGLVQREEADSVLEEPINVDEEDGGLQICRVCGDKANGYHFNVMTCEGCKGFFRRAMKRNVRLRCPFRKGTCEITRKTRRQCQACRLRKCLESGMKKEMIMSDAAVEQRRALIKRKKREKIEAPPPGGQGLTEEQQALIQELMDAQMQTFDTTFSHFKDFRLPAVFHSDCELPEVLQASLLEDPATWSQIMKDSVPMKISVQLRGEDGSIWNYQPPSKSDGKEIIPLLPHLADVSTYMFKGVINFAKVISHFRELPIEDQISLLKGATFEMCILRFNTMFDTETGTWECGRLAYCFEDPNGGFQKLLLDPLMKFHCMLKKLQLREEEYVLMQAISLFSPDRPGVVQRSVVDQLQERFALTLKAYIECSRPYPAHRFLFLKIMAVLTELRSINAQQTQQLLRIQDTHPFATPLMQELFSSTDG

Regarding `O=NN(CCCl)C(=O)NCCCl`, the Potency result in the test on UISO, in the test with WaGa, with C33A, with CAOV3, in the test on CASKI and with Es-2 was “inactive” each time. The Potency entry in the test on HeLa, with JEG-3, in the test with OV90, in the test on PA-1, in the test with SKOV3 and in the test on Tov-21-G was “inactive” in each case. Further, the Potency result in the test with Tov112D and with astro was “inactive” in each case. Besides, the max response in test [1] is -1.45% (inactive).

In the case of `COc1cc(F)c(F)c(Nc2ccc(I)cc2F)c1NS(=O)(=O)C1(C[C@H](O)CO)CC1`, the Potency result with UISO, with WaGa, with C33A, in the test with CASKI, in the test with HeLa and in the test with Hek293T was “inactive” in each case. Besides, the Potency entry with JEG-3, in the test on PA-1 and in the test on SKOV3 was “inactive” each time. The Potency with OV90 is 2.51 µM (active).

Regarding `CC(C)(Sc1ccc(CCN(CCCCC2CCCCC2)C(=O)NC2CCCCC2)cc1)C(=O)O`, the Potency entry in the test with UISO, in the test on C33A, in the test on CASKI, in the test on Es-2, with HeLa and with Hek293T was “inactive” in each case. Also, the Potency entry with JEG-3, in the test on OV90, in the test on PA-1, with SKOV3, with Tov-21-G and in the test on Tov112D was “inactive” each time. The max response in test [1] is -3.94% (inactive). The result in test [2] was inactive.

For `Nc1nc2ccc(OC(F)(F)F)cc2s1`, the Potency entry with UISO, in the test with WaGa, with C33A, in the test on CAOV3, with CASKI and in the test on Es-2 was “inactive” in each case. The Potency result in the test on JEG-3, with OV90, with SKOV3 and with astro was “inactive” throughout. Also, in [3] (setting [5]), the activity, negative = cell killing is 16.9% (inactive).

Take `O=c1[nH]cnc2[nH]ncc12`: the Potency entry in the test on UISO, with WaGa, with C33A, in the test with CAOV3, in the test on CASKI and in the test on Es-2 was “inactive” in each case. The Potency entry with HeLa, in the test with JEG-3, in the test on OV90, with PA-1, with SKOV3 and with Tov-21-G was “inactive” throughout. The Potency result with Tov112D and with astro was “inactive” each time. Also, the activity, negative = cell killing in [3] (at 45.9 µM (top of the series), tumour line B) is -5.74% (inactive); in test [3] (setting [6]) it was -0.0406% (inactive); in test [3] (at 46 µM (top of the series), tumour line A) it was -9.81% (inactive); in test [3] (setting [5]) it was 7.88% (inactive). Moreover, the max response in test [1] was 2.04% (inactive). In test [2], the call was inactive.

In the case of `C[C@H](NC(=O)Cc1cc(F)cc(F)c1)C(=O)N[C@@H]1C(=O)N(C)c2ccccc2-c2ccccc21`, the Potency result in the test on UISO, in the test with C33A, in the test on CAOV3, with CASKI, in the test with Es-2 and in the test with HeLa was “inactive” each time. The Potency result in the test with Hek293T, with JEG-3, in the test with OV90, in the test on PA-1, with SKOV3 and in the test with Tov-21-G was “inactive” each time. For the same compound, the Potency result in the test with Tov112D was “inactive”.

For `Cc1ccccc1C(OCCN(C)C)c1ccccc1` (stereo not drawn), the Potency entry in the test on UISO, in the test on WaGa, in the test with C33A, with CAOV3, in the test on CASKI and with Es-2 was “inactive” each time. In addition, the Potency result with HeLa, in the test on Hek293T, with JEG-3, in the test on PA-1, with SKOV3 and in the test on Tov-21-G was “inactive” each time. Further, the Potency entry with Tov112D and with astro was “inactive” in each case. Besides, the activity, negative = cell killing in test [3] (setting [6]) was -29.5% (inactive); in test [3] (setting [5]), 0.923% (inactive) and -8.9% (inactive). For the same compound, the max response in [1] is 4.25% (inactive).

Regarding `Nc1ccc(S(=O)(=O)Nc2ccnn2-c2ccccc2)cc1`, the Potency result in the test on UISO, in the test with WaGa, in the test on C33A, in the test with CAOV3, in the test on CASKI and in the test on Es-2 was “inactive” throughout. Moreover, the Potency entry with HeLa, in the test with Hek293T, in the test with JEG-3, in the test with OV90, with PA-1 and in the test on Tov-21-G was “inactive” each time. In addition, the Potency result in the test with Tov112D and with astro was “inactive” in each case.

Regarding `COc1cc(Nc2ncc3c(n2)-c2ccc(Cl)cc2C(c2c(F)cccc2OC)=NC3)ccc1C(=O)O`, the Potency entry with UISO, in the test with Es-2, with HeLa, in the test with Hek293T, with JEG-3 and with PA-1 was “inactive” in each case. The Potency result (with Tov-21-G; in the test with Tov112D; in test [4]) was “inactive” in each case. The Potency with WaGa was 0.148 µM (active); with C33A it was 28.2 µM (active) and inactive; in the test on CAOV3 it was 31.6 µM (active); in the test with OV90 it was 28.2 µM (active) and inactive; in the test on SKOV3, 25.1 µM (active) and inactive.

For the origin of these results see PubChem BioAssay (NCATS).
